A selection: hits, their analogues and other compounds. The true share with any hit is near 1.2%.
RGS8-Gao reg – RGS8-Galphao binding modulators, primary screen, biochemical, multiplexed bead flow cytometry. 220,000 tested, 0.34% active. Guanine nucleotide-binding protein G(o) subunit alpha (Homo sapiens), P09471. actives lie on both sides. response (percent of control binding), % at 10 µM; in the data active = response below about 60% or above about 140%; inactive = in between;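 also: Galphao activated as the GDP aluminium fluoride complex binding bead-coupled RGS8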
Target sequence (P09471 whole entry, looked up): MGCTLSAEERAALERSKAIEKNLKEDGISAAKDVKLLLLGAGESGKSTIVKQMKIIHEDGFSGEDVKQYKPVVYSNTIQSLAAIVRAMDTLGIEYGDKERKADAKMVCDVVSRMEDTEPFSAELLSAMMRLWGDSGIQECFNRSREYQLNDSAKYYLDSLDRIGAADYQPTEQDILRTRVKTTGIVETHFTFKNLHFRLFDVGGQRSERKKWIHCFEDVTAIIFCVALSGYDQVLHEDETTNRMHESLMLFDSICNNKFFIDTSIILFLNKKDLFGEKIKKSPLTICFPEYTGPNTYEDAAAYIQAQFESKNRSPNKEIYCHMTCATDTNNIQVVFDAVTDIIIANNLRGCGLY
RGS16-Gao – modulators of RGS16 binding to Galphao, primary screen, biochemical, human proteins, multiplexed bead flow cytometry. 220,000 tested, 0.38% active. binding response (% of control), % at 10 µM. bead-based flow cytometry RGS16-Galphao binding, fluorescence; actives lie on both sides. Regulator of G-protein signaling 16 (Homo sapiens) + Guanine nucleotide-binding protein …;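 also: Galphao activated by GDP with aluminum fluoride before binding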
RGS4-Gao reg – modulators of RGS4 binding to Galphao, primary screen, biochemical, multiplexed bead flow cytometry. actives lie on both sides. binding response (% of control), % at 10 µM. 220,000 tested, 0.33% active. AID 1415, 2008; in the data active = binding response below about 49% or above about 150%; inactive = in between;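 also: fluorescent Galphao activated with aluminum fluoride binding bead-coupled RGS4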
GSH fluor – compound fluorescence on glutathione beads, profiling panel, artefact control, biophysical, 488/530 nm, flow cytometry | GSH beads flow cytometry, compound fluorescence 488/530 nm; active compounds read high | fluorescence (KMESF) at 10 µM | 190,000 tested, 0.25% active | AID 1776, 2009; in the data active = fluorescence above about 89;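 also: glutathione beads carrying GST-tagged Bcl family fusion proteins plus one bare bead set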
RGS7-Gao reg – RGS7-Galphao binding modulators, primary screen, biochemical, multiplexed bead flow cytometry; binding response (% of control), % at 10 µM; Guanine nucleotide-binding protein G(o) subunit alpha (Homo sapiens), P09471; actives lie on both sides; 220,000 tested, 0.35% active; AID 1439, 2008; in the data active = binding response below about 49% or above about 150%; inconclusive = no clear call, values can overlap the other calls; inactive = in between;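 also: fluorescent Galphao held in activated GDP-AlF4 state binding bead-coupled RGS7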
Avidin fluor – green autofluorescence of compounds with avidin beads – biophysical, 488/530 nm, flow cytometry, artefact control, profiling panel | compound fluorescence 488/530 nm; active compounds read high | fluorescence (KMESF) at 10 µM | 220,000 tested, 0.38% active | AID 1775, 2009; in the data active = fluorescence above about 47
RGS4-Gao HTS – modulators of RGS–Galpha-o binding, primary screen, biochemical, multiplexed beads, flow cytometry, RGS4/7/8/16/19; multiplexed bead flow cytometry; shares compounds with RGS16-Gao; 1,600 tested, 99% active; RGS4–Galpha-o binding response, % at 10 µM;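 also: fluorescently labeled Galpha-o bound to GDP with aluminium fluoride binding biotinylated RGS beads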
Biotin-avidin – disruption of biotin probe capture by avidin, counter-screen for RGS protein interaction modulators, biochemical, flow cytometry, bead-based | shares compounds with RGS16-Gao | streptavidin beads, fluorescein-biotin binding | inhibition, % at 10 µM | 1,700 tested, under 10 active | AID 1783, 2009;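 active = inhibition above 50%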;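 also: median green fluorescence of gated singlet beads compared with DMSO control wells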
RGS8-Gao single – RGS8-Galphao binding modulators, confirmation, biochemical, multiplexed bead flow cytometry, single concentration | shares compounds with RGS16-Gao | bead-based flow cytometry RGS8-Galphao binding, fluorescence; actives lie on both sides | binding response (% of control), % at 10 µM | 1,700 tested, 3% active; in the data active = binding response below about 72% or above about 130%; inactive = in between;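 also: Galphao activated as GDP AlF4 complex before binding bead RGS8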
RGS7-Gao single – RGS7-Galphao binding modulators, confirmation, biochemical, multiplexed bead flow cytometry, single concentration. 1,700 tested, 7.8% active. shares compounds with RGS16-Gao. bead-based flow cytometry RGS7-Galphao binding; actives lie on both sides. response (percent of control binding), % at 10 µM; in the data active = response below about 75% or above about 130%; inactive = in between;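 also: fluorescent Galphao activated with GDP and aluminum fluoride binding bead-coupled RGS7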
RGS16-Gao single – modulators of RGS16-Galphao protein binding, confirmation, biochemical, single concentration, multiplexed bead flow cytometry. 1,700 tested, 4% active. shares compounds with RGS16-Gao. response (% of control binding), % at 10 µM. bead-based flow cytometry; actives lie on both sides; in the data active = response below about 74% or above about 130%; inactive = in between;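 also: Galphao activated as the GDP aluminium fluoride complex binding bead-coupled RGS16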
RGS4-Gao confirm – modulators of RGS4-Galphao protein binding, confirmation, biochemical, single concentration, multiplexed bead flow cytometry; shares compounds with RGS16-Gao; 1,700 tested, 4% active; binding response (% of control), % at 10 µM; actives lie on both sides; in the data active = binding response below about 74% or above about 130%; inactive = in between
RGS19-Gao conf – regulators of RGS19-Galphao binding, confirmation, biochemical, single point, multiplexed bead flow cytometry; bead-based flow cytometry RGS19-Galphao binding; actives lie on both sides; AID 1841, 2009; 1,700 tested, 5% active; response (percent of control binding), % at 10 µM; shares compounds with RGS16-Gao; in the data active = response below about 50% or above about 160%; inactive = in between
Target sequence (P09471 whole entry, looked up): as above
Target sequence (P49795 whole entry, looked up): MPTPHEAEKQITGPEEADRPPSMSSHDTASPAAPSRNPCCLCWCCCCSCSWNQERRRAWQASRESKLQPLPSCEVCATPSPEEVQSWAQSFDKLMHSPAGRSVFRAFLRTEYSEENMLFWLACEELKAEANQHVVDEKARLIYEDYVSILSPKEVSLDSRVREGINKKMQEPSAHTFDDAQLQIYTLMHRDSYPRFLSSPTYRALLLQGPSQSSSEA
Hits are given with their value; [ ] = another dose, or the depositor's remark. Unless noted, no rule for the calls is given here.

`CCc1cc2ccccc2nc1SCC(=O)Nc1cc(C)on1` gave RGS8-Gao reg inactive, RGS16-Gao inactive, RGS4-Gao reg inactive, GSH fluor inactive, RGS7-Gao reg inactive and Avidin fluor inactive.
Screening CCCCC(CCC(=O)O)(C(=O)OCC)c1csc(Nc2ccc(C)cc2)n1 (stereo not drawn) returned RGS8-Gao reg 12, RGS16-Gao 10.0, RGS4-Gao reg 1.7, GSH fluor inactive, RGS7-Gao reg -16, Avidin fluor inactive, Biotin-avidin inactive, RGS8-Gao single inactive, RGS7-Gao single inactive, RGS16-Gao single inactive, RGS4-Gao confirm inactive and RGS19-Gao conf inactive.
For CCC(C)(C)n1nnnc1CN1CCN(c2ccc(OC)cc2)CC1 the results were RGS8-Gao reg inactive, RGS16-Gao inactive, RGS4-Gao reg inactive, GSH fluor inactive, RGS7-Gao reg inactive and Avidin fluor inactive.
For COc1ccc(-n2c(SCC(N)=O)nnc2-c2cccnc2)cc1 the results were RGS4-Gao reg inactive, GSH fluor inactive, RGS7-Gao reg inactive, Biotin-avidin inactive, RGS8-Gao single inactive, RGS7-Gao single inactive, RGS16-Gao single inactive, RGS4-Gao confirm inactive and RGS19-Gao conf inactive.
COc1ccccc1Nc1nc(N)nc(CN2CCC(C)CC2)n1 was read as RGS8-Gao reg inactive, RGS16-Gao inactive, RGS4-Gao reg inactive, GSH fluor inactive, RGS7-Gao reg inactive and Avidin fluor inactive.
Screening COc1ccc(-c2[nH]ncc2CN(C)CCN2CCOCC2)cc1F returned RGS8-Gao reg 6.9, RGS16-Gao -4.7, RGS4-Gao reg -6.3, GSH fluor inactive, RGS7-Gao reg -15, Avidin fluor inactive, Biotin-avidin inactive, RGS8-Gao single inactive, RGS7-Gao single inactive, RGS16-Gao single inactive, RGS4-Gao confirm inactive and RGS19-Gao conf inactive.
`COc1ccc(CN(CCC(c2ccco2)C(C)C)C(C)=O)cc1OC` (stereo not drawn) gave RGS8-Gao reg inactive, RGS16-Gao inactive, RGS4-Gao reg inactive, RGS7-Gao reg inconclusive and Avidin fluor inactive.
For Cc1cn2c(N)c(C=C3C=C(Cl)C(=O)C(Cl)=C3)c(=O)nc2s1 the results were RGS8-Gao reg inactive, RGS16-Gao 443.8[activator], RGS4-Gao reg 548.7[activator], GSH fluor inactive, RGS7-Gao reg 473.5[activator], Avidin fluor 179, Biotin-avidin inactive, RGS8-Gao single 140.8[activator], RGS7-Gao single active[activator], RGS16-Gao single 449.0[activator], RGS4-Gao confirm 658.7[activator] and RGS19-Gao conf active[activator].
Screening Cc1ccc(NC(=S)N(Cc2ccccc2)C(C)C)cc1 returned RGS8-Gao reg inactive, RGS16-Gao inactive, RGS4-Gao reg 27.1, RGS7-Gao reg inconclusive, Avidin fluor inactive, Biotin-avidin inactive, RGS8-Gao single inactive, RGS7-Gao single inactive, RGS16-Gao single inactive, RGS4-Gao confirm inactive and RGS19-Gao conf inactive.
Screening CN(C)/C=C/C(=O)c1cnc(-c2ccccc2)s1 returned RGS8-Gao reg inactive, RGS16-Gao inactive, RGS4-Gao reg inactive, GSH fluor inactive, RGS7-Gao reg inactive and Avidin fluor inactive.
Screening Cc1cc(C(=O)CN2C(=O)NC3(CCCCC3C)C2=O)c(C)n1Cc1cccs1 (stereo not drawn) returned RGS8-Gao reg inactive, RGS16-Gao inactive, RGS4-Gao reg inactive, GSH fluor inactive, RGS7-Gao reg inactive and Avidin fluor inactive.
COc1ccc(-c2cn3c(C)c(C(=O)Nc4cccc(C)n4)sc3n2)cc1 was read as RGS8-Gao reg inactive, RGS16-Gao inactive, RGS4-Gao reg inactive, GSH fluor inactive, RGS7-Gao reg 181[activator], Avidin fluor 198, RGS4-Gao HTS 110, Biotin-avidin inactive, RGS8-Gao single inactive, RGS7-Gao single inactive, RGS16-Gao single inactive, RGS4-Gao confirm inactive and RGS19-Gao conf inactive.
Screening CC1CCc2c(sc(NC(=O)COC(=O)c3ccccc3NCc3ccco3)c2C#N)C1 (stereo not drawn) returned RGS8-Gao reg 4.6, RGS16-Gao inactive, RGS4-Gao reg -5.5, GSH fluor inactive, RGS7-Gao reg -2.0, Avidin fluor inactive, Biotin-avidin inactive, RGS8-Gao single inactive, RGS7-Gao single inactive, RGS16-Gao single inactive, RGS4-Gao confirm inactive and RGS19-Gao conf inactive.
For Cc1ccc(-c2c[n+](CC(=O)OCc3ccccc3)c3n2CCC3)cc1 the results were RGS8-Gao reg 12.7, RGS16-Gao 7.7, RGS4-Gao reg 11.9, GSH fluor inactive, RGS7-Gao reg 9.5, Avidin fluor inactive, Biotin-avidin inactive, RGS8-Gao single inactive, RGS7-Gao single inactive, RGS16-Gao single inactive, RGS4-Gao confirm inactive and RGS19-Gao conf inactive.

Screening data as filed in PubChem BioAssay.
